Data taken from PubChem BioAssay (EPA / NIEHS).
Active and inactive are the calls of the source. How the source made its calls: active means hit-call score of the fitted dose curve at least 0.9, where 1 is the maximum; inactive means score below 0.9.

Assay: ATG_M_19_CIS: Attagene CIS-FACTORIAL HepG2 Assay for M19 Transcription Factor (Internal Marker) (AID 2282939)
Conditions: HepG2 Attagene CIS-FACTORIAL M19 internal marker reporter; actives raise or lower the signal
Description: ATG_CIS is a cell-based, multiplexed-readout assay that uses HepG2, a human liver cell line, with measurements taken at 24 hours after chemical dosing in a 24-well plate.ATG_M_19_CIS is one of 52 assay component(s) measured or calculated from the ATG_CIS assay. It is designed to make measurements of mRNA induction, a form of inducible reporter, as detected with fluorescence intensity signals by Reverse transcription polymerase chain reaction (RT-PCR) and Capillary electrophoresis technology.Data from the assay component ATG_M_19_CIS was analyzed into 1 assay endpoint. This assay endpoint, ATG_M_19_CIS, was analyzed with bidirectional fitting relative to DMSO as the negative control and baseline of activity. Using a type of inducible reporter, measures of mRNA for gain or loss-of-signal activity can be used to understand the background control at the transcription factor-level as they relate to the gene . Furthermore, this assay endpoint can be referred to as a secondary readout, because this assay has produced multiple assay endpoints where this one serves a background control function. To generalize the intended target to other relatable targets, this assay endpoint is annotated to the background measurement intended target family, where the subfamily is internal marker.
Human liver HepG2 cells are transiently transfected with multiple reporter transcription units (MRTUs) in 6-well plates using FuGene 6 reagent (Roche; 3 ml FuGene/1 mg DNA). The MRTU constructs are regulated by a cis-regulating element (promoter). […] A major difference between the CIS and TRANS system is that in CIS activities of endogenous TFs are measured, whereas the TRANS assay evaluates changes in activities of exogenous, chimeric NR-Gal4 proteins. […] At the end of 24 hour incubation, total RNA was isolated using TriZol reagent (Invitrogen). The isolated RNA is then reverse-transcribed using oligo(dT) primer and Mo-MLV reverse transcriptase (Invitrogen) with DNAse I (Ambion) treatment for 30 min. The one-tenth of the produced cDNA was amplified by PCR using Taq DNA polymerase (Invitrogen) and two reporter sequence-specific primers. The PCR products were fluorescently labeled by primer extension with 6-arboxyfluorescein (6-FAM) 5'-labeled reporter sequence-specific primer (2 min at 95 C, 20 s at 68 C and 10 min at 72 C) and these products were digested with 5U of HpaI (New England Biolabs) for 2h at 37 C. The fragments were purified using Qiaquick PCR columns (Qiagen), analyzed on an ABI 3130xL genetic analyzer (Applied Biosystems) with peak positions identified by using a set of X-rhodamine (ROX)-labeled MapMarker1000 molecular weight standards (BioVentures). The raw capillary electrophoresis data was processed using Attagraph software (Attagene).

outcome, inactive:
Oc1cccc2c(O)cccc12
FC(OC(F)(F)C(F)(F)C(F)(F)F)C(F)(F)F (stereo not given)
Oc1cc2ccccc2cc1O
Nc1ccc(O)c(C(=O)O)c1
C=CC(=O)OCCC(F)(F)C(F)(F)C(F)(F)C(F)(F)C(F)(F)C(F)(F)F
CCCCCCCCCCCCCCC
COC(O)c1ccccc1 (stereo not given)
O=C(Nc1ccc(Cl)c(Cl)c1)c1cc(Cl)cc(Cl)c1O
CC(C)[C@@H]1CC[C@@H](C)C[C@H]1O
O=C(NO)c1ccccc1
O=CC(F)(F)C(F)(F)C(F)(F)F
CCCCCc1ccc(O)cc1
C=CC(=C)CC/C=C(\C)CCC=C(C)C
FCOC(C(F)(F)F)C(F)(F)F
CC[N+](CC)(CC)Cc1ccccc1
NC(C(F)(F)F)C(F)(F)F
CCCCCCCCC1CCC(=O)O1 (stereo not given)
CCOC(OCC)C(=O)c1ccccc1
FC(F)=C(F)C(F)(F)C(F)(F)C(F)(F)C(F)F
CCc1cccc(CC)c1NC(=O)C(=O)O
CC(C)c1c(C(=O)Nc2ccccc2)c(-c2ccccc2)c(-c2ccc(F)cc2)n1CC[C@@H](O)C[C@@H](O)CC(=O)O
NS(=O)(=O)O
NNC(=O)CCCCC(=O)NN
c1ccc2c(c1)CCC2
CC1CCC(C(=O)O)CC1 (stereo not given)
CCCC=O
NCCN
O=C1OC(=O)C(F)(F)C1(F)F
OCC(CO)(CBr)CBr
O=C(F)C(F)(F)C(F)(F)C(F)(F)C(=O)F
CCC(=O)O
O=C1c2ccccc2C(=O)c2c(O)c(O)cc(O)c21
OCC1CCC(CO)CC1 (stereo not given)
FC(F)(F)C(F)(F)C(F)(F)C(F)(F)I
COc1cc(OC)nc(NC(=O)NS(=O)(=O)Nc2ccccc2C(=O)N(C)C)n1
Clc1ccc(Nc2nnc(Cc3ccncc3)c3ccccc23)cc1
CCCCCCCCCCCCCCCC(=O)OC
CCC(C)c1ccccc1O (stereo not given)
CCN(CCC#N)c1ccccc1
Brc1ccc(Oc2ccc(Br)cc2Br)cc1
